# Experiments:
# [1] = system: FAK
# [2] = system: FER
# [3] = system: FRK
# [4] = system: FGFR1
# [5] = system: FLT3
# [6] = system: GSG2
smiles,measurement,setting,value
CCCNC(=O)c1ccc(Nc2ncc(C(F)(F)F)c(Nc3ccccc3C(C)=O)n2)c(Br)c1 [BI00801818],Kinases covered,[1],FAK
CNC(=O)c1c(F)cccc1Nc1nc(Nc2cc3c(cc2OC)CCN3C(=O)CN(C)C)nc2[nH]ccc12 [GSK1838705],Kinases covered,[2],FER
CCc1cc(Nc2nccc(-c3c(-c4ccc(OC)c(C(=O)Nc5c(F)cccc5F)c4)nc4ccccn34)n2)c(OC)cc1N1CCC(N2CCN(S(C)(=O)=O)CC2)CC1 [GSK1904529],Kinases covered,[2],FER
same,Kinases covered,[3],FRK
COc1cc(OC)cc(-c2cc3cnc(N)nc3nc2NC(=O)NC(C)(C)C)c1 [PFE-PKIS 3],Kinases covered,[4],FGFR1
Cn1ccc2ncnc(Oc3ccc(NC(=O)Nc4ccccc4)cc3)c21 [TPKI-69],Kinases covered,[5],FLT3
COc1cc2c(cc1OC)C(=C(Nc1ccccc1)c1cccc(CN)c1)C(=O)N2 [BIBF0846CL],Kinases covered,[5],FLT3
COc1cc(N2CCN(C)CC2)ccc1Nc1ncc2c(n1)N(C)c1ccccc1C(=O)N2 [XMD8-87],Kinases covered,[3],FRK
c1ccc(-c2cc3ccncc3cc2OC2CCNCC2)cc1 [GSK1122999],Kinases covered,[6],GSG2
